Sampled rows, rich in hits. Any-hit rate of the full collection: about 0.84%.
PPARg SRC-1 ag = PPARgamma-driven SRC-1 recruitment agonism; P37231; PPARgamma-SRC-1 coactivator recruitment biochemical assay; activation, % at 8 µM; 0.41% of 200,000 active; AID 631; in the data active = activation above about 19%;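 also: 0% = DMSO and 100% = reference agonist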
SRC1 TRFRET art = flags TR-FRET format artefacts in PPARgamma SRC-1 recruitment agonist screen. TR-FRET detection artefact counter-screen, emission ratio; hits give high values. TR-FRET ratio at 8 µM. 0.34% of 99,000 active; in the data active = TR-FRET ratio above about 2300
PPARg SRC-3 ag = promotes SRC-3 coactivator recruitment by human PPARgamma; P37231; biochemical PPARgamma/SRC-3 coactivator recruitment assay; activation, % at 8 µM; 0.26% of 200,000 active; AID 731; in the data active = activation above about 23%;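 also: 0% = DMSO and 100% = reference agonist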
SRC3 TRFRET art = TR-FRET artefact, counter-screen to PPARgamma/SRC-3 agonist assay. PPARgamma/SRC-3 format; hits give high values. TR-FRET ratio at 8 µM. 0.39% of 99,000 active
PPARg SRC-2 ag = agonists of SRC-2 recruitment by human PPARgamma; P37231; activation, % at 8 µM; 0.34% of 200,000 active; PPARgamma LBD-SRC-2 recruitment, biochemical; in the data active = activation above about 22%;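 also: 0% = vehicle and 100% = reference agonist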
TR-FRET SRC-2 ct = flags TR-FRET format artefacts in PPARgamma SRC-2 recruitment agonist screen; TR-FRET artefact counter-screen; hits give high values; 0.4% of 200,000 active; TR-FRET ratio at 8 µM
An asterisk follows results filed as active; nt = not tested or not shown. Rule as the data show it, unless noted: active = TR-FRET ratio above about 2000; inactive = the rest.

SMILES	PPARg SRC-1 ag	SRC1 TRFRET art	PPARg SRC-3 ag	SRC3 TRFRET art	PPARg SRC-2 ag	TR-FRET SRC-2 ct
Cc1cc(C)c2nc(SCC(=O)Nc3ccc(S(=O)(=O)N4CCCC4)cc3)c(C)cc2c1	9	nt	8	nt	2	1973*
CC1CC(C)(C)NC(=S)N1CCCC(=O)Nc1ccccc1F (stereo not drawn)	3	1735	-3	1389	0	1448
O=C(NC(=S)NCc1cccnc1)c1cccc2ccccc12	7	1732	2	1468	-8	1368
Cc1ccc(-c2cc(C(=O)NCc3cnn(C)c3C)c3cc(Br)ccc3n2)cc1	14	nt	22	nt	19	2130*
O=C(c1cc2sccc2n1Cc1ccccc1)N1CCN(c2nc3ccccc3s2)CC1	7	nt	11	nt	8	2570*
C#CCOCCOCCOCCNc1nc(N2CCN(C(=O)[C@H](CCCCN)n3cc([C@@H](N)C(C)CC)nn3)CC2)nc(N2CCN(C(=O)[C@H](CCCCN)n3cc([C@@H](N)CC(C)C)nn3)CC2)n1 (stereo partly drawn)	2	1822	3	1501	-1	1644
CCOC(=O)c1sc(=NC(=O)c2ccc(OC(C)C)cc2)n(C)c1C	43*	2238	1	1545	3	1610
COc1ccc(C2=NN(c3nc(-c4ccccc4)c(CC(=O)O)s3)C(c3ccco3)C2)cc1 (stereo not drawn)	7	2061	14	2153*	1	1644
COC(=O)c1nnn(-c2ccccc2)c1N	-1	nt	1	nt	1	1453
CC(=O)N1CC(=O)N=C1SCC(=O)Nc1nc(-c2ccccc2)c(-c2ccccc2)s1	17	2356*	10	1929	18	1758
O=C(NCc1ccccc1Cl)C(=O)NCC(c1ccco1)N1CCOCC1 (stereo not drawn)	-3	1899	3	1564	-8	1573
CCOc1ccc2[nH]c(=O)c(C(c3nnnn3C3CCCCC3)N3CCN(CC)CC3)cc2c1 (stereo not drawn)	5	nt	-1	nt	1	1638
O=C(O)c1ccc(N2C(=O)/C(=C/C=C/c3ccccc3)SC2=S)cc1	8	1703	6	1466	4	1585
Cn1c(CC(=O)c2ccc(Br)cc2)[n+](C)c2ccccc21	-4	1729	4	1668	-4	1643
COc1ccc(S(=O)(=O)N2CCN(C3Cc4ccccc4C3)CC2)cc1	-6	1748	6	2079*	-1	1352
COc1cccc(C(=O)Nc2ccc(-c3nc4ccccc4o3)c(O)c2)c1	3	nt	-5	nt	9	2264*
Cc1nnc(NC(=O)c2cccc(S(=O)(=O)N3CCc4ccccc43)c2)s1	8	nt	11	nt	9	1519
COc1c2ccoc2nc2c(OC)c(OCC(OC(C)=O)C(C)(C)O)ccc12 (stereo not drawn)	3	1857	-4	1548	7	1469
COc1ccc(C)cc1-n1nnnc1SCC(=O)c1ccc2c(c1)OCCO2	-9	nt	-1	nt	6	3766*
O=C(CSc1nnc2c3ccccc3c3ccccc3c2n1)Nc1ccccc1F	-1	nt	8	nt	5	1707
N#C/C(=C\c1cccc2ccccc12)c1nn(-c2ccccc2)c(N)c1C#N	19*	nt	16	nt	17	1650
COc1ccc(OC)c(-c2c3c([nH]c(=S)c2C#N)CCCC3)c1	18	2339*	8	2033	16	1970
Cn1c(=O)n(C)c2cc(NC(=O)c3ccccc3[N+](=O)[O-])c(Br)cc21	1	1816	4	1726	12	1997*
Cn1cccc1CC(=O)N/N=C/C(Cl)=C/c1ccccc1	4	2381*	7	1886	-1	1579
Cc1nc(SCC(=O)OCc2ccccc2)c(C#N)c(-c2ccccc2)c1C(=O)Nc1ccccc1	3	nt	11	nt	-2	2287*
CCCCOC(=O)CCNc1n[nH]c(=O)[nH]c1=O	1	1708	-4	1615	-1	1395
CCOC(=O)n1cc(-c2cnc(CNC(=O)C(C)(c3ccccc3)c3ccccc3)o2)c2ccccc21	9	1619	-3	1588	28*	1921
